M1 antag = M1 muscarinic receptor (rat) antagonism. hit rate 3.4% among 64,000. B-score at 10 µM. CHO-M1 cells, Fluo-4 calcium, ACh EC80 antagonist mode; hits give low values. AID 628. P08482;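 active = calcium fluorescence response, raw or row-and-column corrected B-score, differing from the plate sample mean either way at a set confidence level, mostly lower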
M1 ag = M1 muscarinic receptor agonism; B-score at 10 µM; CHO-M1 cells, Fluo-4 calcium fluorescence, agonist mode; hits give high values; hit rate 3% among 64,000;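 active = fluorescence rise, raw or as B-score row- and column-corrected plate score, outside the 99.7% band of its plate's samples, either direction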
D1 mod = D1 dopamine receptor (human) allosteric modulation | B-score at 10 µM | hit rate 5.9% among 58,000 | HEK293 D1, CRE-luciferase, dopamine EC30 potentiation; actives deviate in either direction | P21728;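 active = luminescence count or its row- and column-corrected plate score outside the 99.7% band of the plate's sample wells, on either side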
Target sequence (P21728 whole entry, looked up): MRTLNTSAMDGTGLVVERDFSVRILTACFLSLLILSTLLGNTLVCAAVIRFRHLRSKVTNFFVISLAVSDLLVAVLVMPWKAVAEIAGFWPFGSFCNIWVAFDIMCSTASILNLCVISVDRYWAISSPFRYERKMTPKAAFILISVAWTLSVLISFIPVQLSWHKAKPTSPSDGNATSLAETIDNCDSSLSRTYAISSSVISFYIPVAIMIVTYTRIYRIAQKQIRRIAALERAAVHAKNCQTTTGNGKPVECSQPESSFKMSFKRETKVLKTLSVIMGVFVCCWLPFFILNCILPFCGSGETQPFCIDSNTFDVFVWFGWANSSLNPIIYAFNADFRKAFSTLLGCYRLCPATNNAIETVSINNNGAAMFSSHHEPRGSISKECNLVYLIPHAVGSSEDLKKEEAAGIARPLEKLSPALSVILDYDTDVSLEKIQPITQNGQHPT
FXIIa mix inh = blocks human factor XIIa in pooled compound mixtures | hit rate 0.2% among 62,000 | P00748 | purified FXIIa, fluorogenic substrate | inhibition, % at 5 µM | AID 684
hDAT+cocaine = changed human dopamine transporter uptake under cocaine IC80. LLC-PK1 hDAT cells, [14C]-dopamine uptake with cocaine IC80; actives deviate in either direction. hit rate 1.3% among 110,000. B-score at 10 µM. Q01959;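 active = Z score or B-score, a plate-position-corrected score, falls beyond the plate's 99.7% confidence bounds, in either direction; inactive = both scores lie inside the 99.7% bounds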
FXIa inh mix = blocks human factor XIa in pooled compound mixtures | P03951 | purified FXIa, fluorogenic substrate | inhibition, % at 5 µM | hit rate 0.19% among 62,000 | AID 680;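 also: each value is inhibition by a whole ten-compound pool holding the compound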
Numbers stand for hits; n = inactive; x = not tested or not shown. Shown are actives, neighbours in structure and some others; about 7.4% of the full set was active somewhere. Rule as the data show it, unless noted: active = inhibition above about 20% (passing the limit was not always enough); inactive = the rest.

SMILES	M1 antag	M1 ag	D1 mod	FXIIa mix inh	hDAT+cocaine	FXIa inh mix
CC(=O)C1=C(O)C(=O)N(Cc2ccco2)C1c1ccc(F)cc1 (stereo not given)	n	n	-2.8	n	n	n
Fc1cc(F)c(F)c(SCCc2ccncc2)c1F	n	n	n	n	n	n
C/C=C(/C)C(=O)O[C@@H]1c2c(ccc3ccc(=O)oc23)O[C@@H]1C(C)(C)OC(C)=O	x	x	x	x	n	x
CC(C)Cc1nc(C(N)=O)c2[nH]c(=O)n(-c3ccc(F)cc3)c2n1	n	n	n	n	x	n
CCCOC(=O)Cc1n[nH]c(=O)[nH]c1=O	n	n	x	n	-2.2	n
O=C(NC1CCCC1)c1ccc2nc(-c3ccco3)c(-c3ccco3)nc2c1	n	7.1	n	n	x	n
COc1ccc(NC2=NC3(CCCCC3)N=C(N)N2)cc1	n	n	n	n	n	n
CCOC(=O)c1c(C)oc2c1c(/C=N/c1ccccn1)c(O)c1ccccc12	n	n	x	69	x	n
Cc1ccc(Cn2c(Sc3ncccn3)nc3c2c(=O)[nH]c(=O)n3C)cc1	n	n	n	n	n	n
CC(=O)Nc1sc2c(c1CN1CCN(c3ccccn3)CC1)CCCC2	n	n	-3.3	n	n	n
COc1ccc(C(=O)Nc2ccc(Cl)cc2C(=O)NCc2ccco2)cc1	x	x	x	x	n	x
Cc1ccc(CNc2nc3ccccc3s2)s1	n	n	-2.4	n	n	n
C(=N\N1CCN(C2c3ccccc3-c3ccccc32)CC1)/c1ccncc1	x	x	x	x	n	x
CCOc1ccc(CC(=O)C2C(=O)CC(C)(C)CC2=O)cc1OCC	x	x	x	x	n	x
COc1ccccc1-c1nn2c(-c3ccccc3Cl)nnc2s1	n	-2	n	n	x	n
O=C(Nc1ccc2nccnc2c1)c1cnccn1	n	n	x	n	n	n
Nc1ccc(CCc2nc3ccccc3o2)cc1	n	n	-3.6	n	n	n
COc1ccc(NC(=O)NCCCN2CCN(c3cc(C)ccc3C)CC2)cc1	n	n	-6.1	n	n	n
COc1ccc(CN(Cc2cccnc2)C(=S)NCCc2ccccc2)cc1OC	x	x	x	x	2	x
O=C(c1ccc(Cl)c(S(=O)(=O)N2CCCCCC2)c1)N1CCN(c2ccccn2)CC1	x	x	x	x	2.65	x
O=C1c2ccccc2N(Cc2ccc(Cl)cc2)C2=NCCN12	n	n	10.8	n	x	n
COc1cccc(C(=O)Nc2ccc(NC(C)=O)cc2)c1	x	x	x	x	n	x
Cc1ccc2nc(N/N=C/c3ccccc3C#N)nc(-c3ccccc3)c2c1	x	x	x	x	3.1	x
CCCN1Cc2cccc(C(=O)Nc3ccc(OC)c(OC)c3)c2C1=O	n	n	3.8	n	x	n
CCC(C)[C@@H](NC(=O)OC(C)(C)C)c1nnc(S(=O)(=O)Cc2cccc(C)c2)o1 (stereo not given in full)	n	n	x	n	n	21
SMILES	M1 antag	M1 ag	D1 mod	FXIIa mix inh	hDAT+cocaine	FXIa inh mix
COC(=O)c1cccc(C(=O)Nc2ccc(C)cc2Br)n1	n	n	n	n	x	n
COc1cc(CCCN2C(=S)NC[C@@H]2Cc2ccccc2)cc(OC)c1OC	x	x	x	x	3	x
O=c1c(Sc2ccccc2)c(C(F)(F)F)[nH]n1-c1ccccc1	x	x	x	x	-2.2	x
CCNc1nc2c(c(=O)[nH]c(=O)n2C)n1CC(C)C	n	n	n	n	n	n
COc1ccc(OC)c(NC(=O)CSc2nnc(CNC(=O)c3ccco3)o2)c1	n	n	n	n	n	n
O=C(/C=C/Nc1ccccc1)c1ccc(Oc2ncccn2)cc1	x	x	x	x	n	x
Cc1nc(N2CCN(Cc3nc4ccccc4[nH]3)CC2)c2oc3ccccc3c2n1	n	n	x	n	2.5	n
CCN(CC)c1nc(C)c2c(c1C#N)CC(C)(C)OC2	n	n	x	x	n	x
O=C(CN1C(=O)c2ccccc2S1(=O)=O)c1ccccc1	n	n	x	x	n	x
Cc1nc2ccccc2nc1OCC(=O)NCc1ccc2c(c1)OCO2	n	n	n	n	n	n
COC(=O)Nc1ncc(CN2CCC(c3ccccc3)CC2)s1	x	x	x	x	n	x
Cc1sc2ncnc(Oc3ccc(-n4ccnc4)cc3)c2c1C	n	n	x	n	2.5	n
O=C(CCSc1nnnn1-c1ccccc1)N1CCOCC1	n	n	n	n	n	n
CCCN(CCC)C(=O)Cn1c(=O)n(CCCCC(=O)NCc2ccco2)c(=O)c2ccccc21	n	n	n	n	n	n
Cc1cc(C)n(C(=O)CNc2ccc(C)c(C)c2)n1	x	x	x	x	n	x
Cc1cccc(NC(=O)c2cc(NC(=O)C3CCCCC3C(=O)O)ccc2N2CCCCC2)c1 (stereo not given)	n	n	n	n	4	n
COc1ccc(NC(=O)c2ccco2)cc1NC(=O)c1cccnc1	n	n	n	n	n	n
CCc1c(C)sc2nc(SCC(=O)Nc3cc(C)on3)n(CCOC)c(=O)c12	x	x	x	x	n	x
C/C(N)=C(/C#N)C(=O)CSc1nc2ccc(C)cc2[nH]1	n	n	-2.6	n	n	n
COc1ccccc1-n1cnc2cc(NCc3cccs3)ccc21	x	x	x	x	-2.5	x
Cc1nc(NC2=NCN(CCc3ccccc3)CN2)nc2ccccc12	-8.96	n	x	n	x	n
CC(C)NS(=O)(=O)c1cccc2nsnc12	n	n	n	x	n	x
CC(=O)Oc1cc(O)c2c(=O)c(OC(C)=O)c(-c3ccc(OC(C)=O)c(OC(C)=O)c3)oc2c1	x	x	x	x	n	x
Cc1c(CN(C)C(=O)CSc2nc(-c3ccco3)cc(C(F)(F)F)n2)cnn1C	n	n	n	n	n	n
Cc1cc(N2C(=O)C3CC=CCC3C2=O)no1 (stereo not given)	x	x	x	x	n	x
SMILES	M1 antag	M1 ag	D1 mod	FXIIa mix inh	hDAT+cocaine	FXIa inh mix
c1ccc2c(c1)[nH]c1c(N3CCOCC3)ncnc12	n	n	n	n	n	n
Cn1c(C(=O)NCCCN2CCOCC2)cc2c(=O)n(C)c3ccccc3c21	n	n	n	n	n	n
O=S(=O)(Nc1nc2ccccc2s1)c1ccc(Cl)s1	x	x	x	x	-3.6	x
Cc1sc(NC(=O)c2ccco2)nc1-c1ccc2c(c1)CC(C)N2C(=O)C1CC1 (stereo not given)	-3.6	14	-3.6	n	n	n
COc1cc2c(cc1OC)CN(C(=O)CCCOc1ccc(Cl)cc1Cl)CC2	x	x	x	x	n	x
COC(=O)c1cc(=O)n2c(-c3ccccc3)csc2n1	n	n	n	n	n	n
O=C(CN1CCC(n2nnc3cc(F)ccc32)CC1)NCCc1ccccc1	x	x	x	x	n	x
CCOC(=O)C1C(C)=CC(=O)CC1c1ccco1 (stereo not given)	n	n	n	n	n	n
O=C1NC(c2cccs2)C(C(=O)c2ccccc2)C(O)(C(F)(F)F)N1 (stereo not given)	n	n	n	n	n	n
Cc1sc(NC(=O)c2ccco2)c(C(c2cccnc2)N2CCN(c3ccc(F)cc3)CC2)c1C (stereo not given)	n	n	-3	n	n	n
